Laboratory results: PubChem BioAssay AID652257 (The Scripps Research Institute Molecular Screening Center, 2013)
Out of some 370,000 compounds screened, about 4,800 (1.3%) were called active.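 The calls were made as follows: active = inhibition above about 21% made by adding two undisclosed values (limit read from the data); inactive = the rest.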 This excerpt belongs to a sample that is enriched for actives.

These compounds were tested against Protein arginine N-methyltransferase 1 (Homo sapiens) (UniProt Q99873) (assay: PRMT1 methyltransferase inhibitors, primary screen, biochemical, fluorescence polarization (AID 652257)). Details: recombinant PRMT1, activity-based probe fluorescence polarization; at 2.79 µM; active compounds read high.
Chain of Protein arginine N-methyltransferase 1 (Homo sapiens) (Q99873 whole entry, looked up): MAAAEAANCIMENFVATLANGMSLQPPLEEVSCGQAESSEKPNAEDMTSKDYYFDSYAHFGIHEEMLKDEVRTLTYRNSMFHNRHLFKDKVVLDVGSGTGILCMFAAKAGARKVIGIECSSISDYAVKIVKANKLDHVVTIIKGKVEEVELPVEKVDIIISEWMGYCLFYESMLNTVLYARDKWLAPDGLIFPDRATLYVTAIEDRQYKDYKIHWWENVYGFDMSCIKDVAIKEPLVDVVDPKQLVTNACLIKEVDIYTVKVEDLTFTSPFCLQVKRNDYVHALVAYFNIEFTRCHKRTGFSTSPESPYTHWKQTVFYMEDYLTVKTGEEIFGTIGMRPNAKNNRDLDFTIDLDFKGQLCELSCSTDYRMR

inhibition, active:
Cc1ccc(NC(=O)Cn2sc3ccccc3c2=O)cc1 91.8%
Cc1ccc(N2C(=O)CC(Sc3ncn[nH]3)C2=O)cc1 (stereo unspecified) 85.1%
C[C@@H](NC(=O)OC(C)(C)C)c1nnc(S(=O)(=O)Cc2ccccc2)o1 21.3%
Cc1ccc(-c2ccc(/C=C(\C#N)C(N)=S)o2)c([N+](=O)[O-])c1 34.7%
Cc1ccccc1NC(=O)CSC(=O)c1ccccc1 24.5%
N#Cc1ccccc1S(=O)(=O)N1CCN(Cc2c(O)ccc3ccccc23)CC1 34.5%
Cc1cc(C)c(S(=O)(=O)NN=C2c3ccccc3[C@H]3Cc4csc[n+]4[C@@H]23)c(C)c1 52.5%
CCN(CC)CCCC(C)n1c2nc(=O)[nH]c(=O)c-2nc2cc(Cl)ccc21 (stereo unspecified) 161%
COc1cccc2c1C(=O)c1c(O)c3c(c(O)c1C2=O)CC(O)(C(C)=NNC(=O)c1ccc(Cl)c(Cl)c1)CC3OC1CC(N)C(O)C(C)O1 (stereo unspecified) 179%
Oc1ccc(N2CCN(C(=S)NCc3ccccc3)CC2)cc1 23.4%

inhibition, inactive:
CC(=O)Nc1ccc(NS(=O)(=O)c2cc(C)sc2C)cc1 3.68%
COc1ccc(N2C(=O)CC(Nc3ccc(F)cc3)C2=O)c([N+](=O)[O-])c1 (stereo unspecified) 2%
COc1ccccc1Oc1ccc(N/C=C2/CCCC2=O)cc1 -1.7%
O=C(Cn1nc([N+](=O)[O-])nc1Br)NC1CCCCC1 -3.64%
O=C(Cn1c(N2CCN(C/C=C/c3ccccc3)CC2)nc2ccccc21)c1ccccc1 0.25%
Cc1ccccc1NC(=O)Cn1nnc(-c2ccccc2F)n1 -2.95%
CCC[C@H]1C(=O)CC[C@@]23CCCN2C(=O)CCC[C@@H]13 1.57%
Cc1cc(C(=O)OCC(=O)c2c(N)n(C)c(=O)n(C)c2=O)c(C)o1 -0.81%
Cc1cccc(NC(=O)COC(=O)CCc2ccccc2)c1C -1.61%
COC(=O)c1cc(NS(=O)(=O)c2ccc3c(c2)c(=O)n(C)c(=O)n3C)cc(C(=O)OC)c1 3.19%
Oc1c(C(c2cccs2)N2CCN(c3ccc(F)cc3)CC2)sc2ncnn12 (stereo unspecified) -2.78%
Cc1cccc(NC(=O)c2cc3c(C)nn(-c4ccccc4)c3s2)c1 -4.86%
O=S(=O)(NC1CC1)c1ccc(F)c(F)c1 0.17%
Cc1ccc(Cn2cc(CN3[C@@H](C)COc4cc(Br)ccc4S3(=O)=O)nn2)cc1 0.27%
CCC(C)[C@@H](C(=O)OC)N(CCc1cn(Cc2ccccc2)nn1)S(=O)(=O)c1ccccc1Br (stereo partly specified) 1.11%
C=CCSc1nnc(N2C(=O)C(O)=C(C(=O)c3ccco3)C2c2ccc(F)cc2)s1 (stereo unspecified) 14.8%
N#Cc1ccccc1OC[C@@H](O)CN1CCC(C(O)(c2ccccc2)c2ccccc2)CC1 -3.45%
O=C(NCCCN1CCN(c2ccc(F)cc2)CC1)Nc1ccc([N+](=O)[O-])cc1 -0.66%
Cc1ccc(NC(=O)Nc2cc(C)nn2-c2ccccc2)cc1 -2.65%
Cc1ccccc1CN1CCCCC(NC(=O)c2cccc(C#N)c2)C1=O (stereo unspecified) 1.34%
Cc1cc(Br)cn2c(Cc3cccc(F)c3)c(-c3cccc(Br)c3)nc12 -2.69%
COc1ccc(CCNC2=CC(=O)CC(C)(C)C2)cc1 -4.15%
COc1ccc(C2NC(=O)C(=O)/C2=C(\O)c2ccc(Cl)cc2)cc1OC (stereo unspecified) 1.92%
CCOC(=O)N1CCN(C(=O)C[C@@H]2C(=O)N(CCc3ccc(Cl)cc3)C3=CCCC[C@]32C(=O)OCC)CC1 0.68%
O=C(Nc1cc(F)cc(F)c1)OC1CCC12CCC(c1ccccc1)CC2 (stereo unspecified) -0.51%
C=C(C)C#CC(Cc1ccccc1)N(CC1CC1)/C(N)=N/C(=O)OCc1ccccc1 (stereo unspecified) -3.31%
O=C(CSc1nnc(-c2ccccn2)n1-c1ccccc1)Nc1ccc2cn[nH]c2c1 1.03%
O=C(Nc1cc(C(F)(F)F)ccc1Cl)c1cc2nc3c(c(C(F)(F)F)n2n1)CCCC3 -0.92%
Cc1cc(C(=O)Nc2ccc(C)c(S(=O)(=O)N3CCOCC3)c2)c2ccccc2n1 0.88%
CC(NCCc1ccc(S(N)(=O)=O)cc1)C(=O)NCc1ccccc1 (stereo unspecified) -3.01%
O=C(CNS(=O)(=O)c1ccccc1F)N1CCN(c2ccccn2)CC1 2.96%
Cc1ccc(C)c(S(=O)(=O)N(C)c2ccc(OC(=O)C3CCN(C(=O)c4ccc(F)cc4)CC3)cc2)c1 0.47%
O=C(NC1CCCCN(Cc2ccc(Cl)cc2)C1=O)c1ccc(Br)cc1 (stereo unspecified) -6.45%
Cc1ccc(S(=O)(=O)NCCC(c2ccccc2)c2ccccc2)cc1C(=O)O -5.2%
CC(C)c1ccc(NC2CCCN(C(=O)c3ccncc3)C2)cc1 (stereo unspecified) 5.83%
CN[C@H]1C[C@H]2c3[nH]c4c(-c5ccccc5)cccc4c3CCN2C(=O)[C@H]1[C@H](C)O 6.14%
CCCCOCCCNC(=O)C[C@H]1C[C@@]2(C(=O)OC)C(=C[C@H](COCc3ccccc3)O[C@@H]2C)N(Cc2cccc3ccccc23)C1=O -1.04%
COC(=O)c1ccccc1-n1cc(COC(=O)NCCc2ccccc2)nn1 -0.03%
O=C(CSc1ccccc1)Nc1cccc(S(=O)(=O)N2CCCCC2)c1 -5.2%
Cc1nnsc1C(=O)Nc1cccc(Cl)c1C 2.23%
O=C(CSc1nnc(COc2ccccc2)n1-c1ccc(Cl)cc1)Nc1ccc2c(c1)OCO2 0.01%
CC(C)(C)c1ccc(C(=O)Nc2cc(Cl)c(Br)cc2C(=O)O)cc1 -1.7%
CSc1ccccc1NC(=O)CN(C)CC(=O)Nc1ccc(Cl)cc1[N+](=O)[O-] -1.57%
CN(C)Cc1cn(-c2ccc(-c3noc4c3C(=O)N(CC(=O)N3CCOCC3)CC4)cc2)nn1 3.49%
Brc1ccccc1CN1CCC(Cc2ccccc2)CC1 -1.49%
CCNC(=O)CC1C(=O)N(c2ccc(F)cc2)C(=O)N1CCc1sccc1C (stereo unspecified) -2.07%
